Screens deposited in PubChem BioAssay by Center for Chemical Genomics, University of Michigan.
The full list was thinned out, with hits kept by preference.
Dicer processing: inhibitors of Dicer pre-microRNA processing, primary screen, biochemical, cat-ELCCA, chemiluminescence. cat-ELCCA pre-miR-21 Dicer processing; hits give high values. z-score at 25 µM. 47,000 compounds, 6% hits. Endoribonuclease Dicer (Homo sapiens), Q9UPY3. AID 1347074, 2019; in the data active = z-score above about 3, passing the limit was not always enough;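 also: plate controls were vehicle for no effect and no enzyme for full effect; higher signal means more uncleaved substrate so more Dicer inhibition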
Starred values were filed as active, the others as inactive.

SMILES | Dicer processing
CC(C)OC(=O)c1cccc(C(=O)OC(C)C)n1 | 1.7
O=C1CC(c2ccccc2)C(=O)N1c1cc(Cl)cc(Cl)c1 (stereo not drawn) | 5.3*
COc1ccc(Br)cc1[C@@H]1Nc2ccc(C(=O)O)cc2[C@@H]2C=CC[C@@H]21 | 1.1
CCC(C)NC(=O)c1cc2n(n1)C(C(F)(F)F)CC(c1ccc3c(c1)OCO3)N2 (stereo not drawn) | 2.5
NN=C1c2cc([N+](=O)[O-])ccc2-c2ccc([N+](=O)[O-])cc21 | -0.66
c1ccc(OCc2nnc3sc(-c4nn5c(COc6ccccc6)nnc5s4)nn23)cc1 | 0.62
COc1ccc(N=Nc2c(O)ccc3ccccc23)cc1 | 3.4*
O=C(OCCN=C1NS(=O)(=O)c2ccccc21)c1ccc(S(=O)(=O)N2CCOCC2)cc1 | 1.1
Cc1ccc(NNC(=O)CCc2ccccc2)cc1Cl | -0.78
CCCc1cc2c(c(N)n1)c(=O)oc1ccccc12 | -0.55
CCCCSC1=C(C#N)C(=O)NC(c2ccc(OC)c(OC)c2)S1 (stereo not drawn) | 3.4*
O=C(N1CCN(c2ccccc2)CC1)N1c2ccccc2Sc2ccccc21 | 1.3
Cc1cc2n(n1)C(c1ccc(N3CCCC3)cc1)Nc1c(C)cccc1-2 (stereo not drawn) | 8.8
CCOC(=O)C1=C(C)NC2=C(C(=O)CC(C)(C)C2)C1c1ccc(OCc2ccccc2)c(OC)c1 (stereo not drawn) | 4.3
CCN(CC)CC#Cc1cccc(C)c1 | 5*
COc1ccc(C2Nc3ccccc3NC3=C2C(=O)CC(c2ccccc2)C3)c(OC)c1 (stereo not drawn) | 1.7
CCc1c(O)nc(SCC(=O)N2CCc3ccccc32)n(-c2ccccc2)c1=O | -1
CC1(C)SC([C@@H](O)[C@H](O)[C@H](O)CO)N[C@H]1C(=O)O (stereo partly drawn) | -1.6
O=C1CC(Nc2ccc(N3CCOCC3)cc2)C(=O)N1c1ccc(Cl)cc1 (stereo not drawn) | -0.47
COc1ccc(C2CC(C(F)(F)F)n3ncc(C(=O)NCC4CCCO4)c3N2)cc1OC (stereo not drawn) | -0.63
CCCC1CC(C)(c2csc(Cc3ccc(OCC)cc3)n2)OC1=O (stereo not drawn) | 4.9*
COc1ccc(/C(O)=C2\C(=O)C(=O)N(Cc3ccncc3)C2c2cccc(Oc3ccccc3)c2)cc1 (stereo not drawn) | 1.5
COc1ccc(/C=C/c2nc(-c3ccc(C)cc3)no2)cc1OC | 3.8*
O=C1CSC(=Nc2ccc(Cl)cc2)N1C(=O)c1ccccc1Cl | 2.5
Nc1nc2ccccc2n1CCOc1ccc2ccccc2c1 | -0.02
SMILES | Dicer processing
c1ccc(C2=Nc3ccccc3SC(c3ccc4c(c3)OCO4)C2)cc1 (stereo not drawn) | 0.51
CN(C)S(=O)(=O)N(CC(=O)Nc1ccc2c(c1)OCO2)c1ccccc1 | -1.1
Cc1cc(C)cc(-c2nc(-c3ccccc3)no2)c1 | 4.7*
Nc1cc(=O)[nH]c(=O)n1-c1ccc(F)cc1F | 0.39
CSc1nc2c(Cl)cccc2c2c1c(=O)n(Cc1ccccc1)n2C | -1
CC(C)(C)c1ccc(-c2nc3ccccc3c(=O)o2)cc1 | 1.4
O=C1Nc2ccccc2C1=NCCCN=C1C(=O)Nc2ccccc21 | -1.2
COc1ccc(COC(=O)C2=C(C)NC3=C(C(=O)CC(C)(C)C3)C2c2ccncc2)cc1 (stereo not drawn) | 1.3
CCOC(=O)c1sc2sc(C(=O)OCC)c(-c3ccco3)c2c1N | -2.1
Cc1ccc2cccc(OS(=O)(=O)c3cc([N+](=O)[O-])ccc3C)c2n1 | -1.7
C=CCn1c(-c2ccc(N)cc2)nc2ccccc21 | 1.5
CCOC(=O)c1cnc2ccc(Cl)cc2c1Nc1ccc(N(C)C)cc1 | 3.8*
O=c1[nH]c2ccccc2c2ccccc12 | -0.32
O=C(O)CCCNC(=O)c1cccs1 | 0.61
N#Cc1nc(COc2ccccc2)oc1NCc1ccc2c(c1)OCO2 | 1.7
C=C(C1CC1)N(C(=O)c1ccc(F)cc1)c1ccc(OC)cc1 | -1.3
CSc1nnc2c(n1)OC(c1ccc(OCC(=O)O)cc1)Nc1ccccc1-2 (stereo not drawn) | 0.76
CCc1ccc(CN2CCN(Cc3cccnc3)CC2)cc1 | 3.1*
O=C(NCc1cccnc1)c1nn2c(c1Cl)NC(c1ccccc1)CC2C(F)(F)F (stereo not drawn) | -1.8
Cc1cc(C)nc(SCC(=O)Nc2c(C)n[nH]c2C)n1 | 0.71
